Measurements from PubChem BioAssay (NCATS).
Values joined by “and” are separate entries in the source; they are usually repeats but may differ in a detail not shown here. Equal entries are not always repeated. Results filed as inconclusive are left out. A structure can be active in one record and inactive in another. Active and inactive are the calls of the source. The call rests on the fitted dose curve; in most records, active means well fitted curve in the direction sought with a large enough effect; inconclusive means small, poorly fitted or top-dose-only effect, or another doubt; inactive means no such curve, though single readings can be large; an effect the other way counts as inactive or inconclusive.

Key:
[1] = test system: MKL-1; test: qHTS assay to identify novel small-molecules to repurpose for Merkel cell carcinoma treatment (AID 1296009); details: MCC and control cell lines, CellTiter-Glo viability, 72 h; series mostly up to 46 µM; further: nearly all actives have a fitted effect of over 60% in size
In short: (§1)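 Cell viability, measured as CellTiter-Glo luminescence, was normalized between DMSO and no-cell wells. The cells had been exposed to 8- or 11-point compound dilutions for 72 hr at 37 degree celsius.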

[2] = test system: MKL-2; test: as above; details: MCC and control cell lines, CellTiter-Glo viability, 72 h; series mostly up to 46 µM
In short: as §1

[3] = test system: WaGa; test: as above; details: MCC and control cell lines, CellTiter-Glo viability, 72 h; series mostly up to 46 µM
In short: as §1

[4] = test system: CAOV3; test: Primary qHTS to identify gynecologic anti-cancer compounds using libraries of approved drugs and bioactive compounds (AID 1345084); details: Gynecologic cancer cell panel viability, ATPlite luminescence, 48 h; series mostly up to 57.5 µM; further: nearly all actives have a fitted effect of over 55% in size
In short: (§2)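 Five-point cytotoxicity, 48 h drug exposure at 37 C, 5% CO2, on cells seeded 16 h beforehand. ATP content read by ATPlite luminescence.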

[5] = test system: CASKI; test: as above; details: Gynecologic cancer cell panel viability, ATPlite luminescence, 48 h; series mostly up to 57.5 µM
In short: as §2

[6] = test system: Es-2; test: as above; details: Gynecologic cancer cell panel viability, ATPlite luminescence, 48 h; series mostly up to 57.5 µM
In short: as §2

[7] = test system: HeLa; test: as above; details: Gynecologic cancer cell panel viability, ATPlite luminescence, 48 h; series mostly up to 57.5 µM
In short: as §2

[8] = test system: Hek293T; test: as above; details: Gynecologic cancer cell panel viability, ATPlite luminescence, 48 h, control line for the selectivity index; series mostly up to 57.5 µM
In short: as §2

[9] = test system: OV90; test: as above; details: Gynecologic cancer cell panel viability, ATPlite luminescence, 48 h; series mostly up to 57.5 µM
In short: as §2

[10] = test system: SKOV3; test: as above; details: Gynecologic cancer cell panel viability, ATPlite luminescence, 48 h; series mostly up to 57.5 µM
In short: as §2

[11] = test system: Tov112D; test: as above; details: Gynecologic cancer cell panel viability, ATPlite luminescence, 48 h; series mostly up to 57.5 µM
In short: as §2

[12] = Drug repurposing screens with cells derived from glioblastoma tumor samples (AID 1345199); details: GBM patient neurospheres viability, ATP luminescence, 48 h; further: nearly all actives have a fitted effect of over 40% in size
In short: (§3)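 Primary testing used CD133+ neurospheres from four GBM patients, seven concentrations, 48 h exposure and ATP-based viability; confirmation added three slower-growing patient lines.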

[13] = test system: NIH3T3; test: qHTS assay to identify novel small-molecules to repurpose for Merkel cell carcinoma treatment (AID 1296009); details: MCC and control cell lines, CellTiter-Glo viability, 72 h; series mostly up to 44.8 µM; further: nearly all actives have a fitted effect of over 60% in size
In short: as §1

[14] = test system: UISO; test: as above; details: MCC and control cell lines, CellTiter-Glo viability, 72 h; series mostly up to 46 µM
In short: as §1

[15] = test system: C33A; test: Primary qHTS to identify gynecologic anti-cancer compounds using libraries of approved drugs and bioactive compounds (AID 1345084); details: Gynecologic cancer cell panel viability, ATPlite luminescence, 48 h; series mostly up to 57.5 µM; further: nearly all actives have a fitted effect of over 55% in size
In short: as §2

[16] = test system: JEG-3; test: as above; details: Gynecologic cancer cell panel viability, ATPlite luminescence, 48 h; series mostly up to 57.5 µM
In short: as §2

[17] = test system: PA-1; test: as above; details: Gynecologic cancer cell panel viability, ATPlite luminescence, 48 h; series mostly up to 57.5 µM
In short: as §2

[18] = test system: Tov-21-G; test: as above; details: Gynecologic cancer cell panel viability, ATPlite luminescence, 48 h; series mostly up to 57.5 µM
In short: as §2

[19] = test system: astro; test: Drug repurposing screens with cells derived from glioblastoma tumor samples (AID 1345199); details: viability, ATP luminescence, 48 h; series mostly up to 45.9 µM; further: nearly all actives have a fitted effect of over 40% in size
In short: as §3

[20] = at 45.9 µM (top of the series), tumour line B
[21] = at 46 µM (top of the series), tumour line A
[22] = at 46.1 µM (top of the series), tumour line C
[23] = at 45.9 µM (top of the series), tumour line D
On the % scale 0 is the no-effect control and ±100 the full control effect; potency means the concentration at half of the fitted maximal effect.

O=c1[nH]cc(F)c(=O)[nH]1
active: Potency [3] 10.5 µM
inactive: Potency [1] | Potency [2] | Potency [4] | Potency [5] | Potency [6] | Potency [7] | Potency [8] | Potency [9] | Potency [10] | Potency [11] | activity, negative = cell killing [12, 20] -26.1% | activity, negative = cell killing [12, 21] -11.3% | activity, negative = cell killing [12, 22] -29.9%

O=C1Cc2cc(CCN3CCN(c4nsc5ccccc45)CC3)c(Cl)cc2N1
active: Potency [2] 11.9 µM and 14.8 µM | Potency ([12]; tumour line B) 17.8 µM | Potency ([12]; tumour line D) 12.6 µM
inactive: outcome [13] | Potency [15] | Potency [5] | Potency [6] | Potency [7] | Potency [8] | Potency [16] | Potency [9] | Potency [17] | Potency [10] | Potency [18] | Potency [11] | activity, negative = cell killing [12, 20] -28.8% | activity, negative = cell killing [12, 23] -18.4% | activity, negative = cell killing [12, 22] -28.3% and -12.6%
15 µM (active) and inactive: Potency [14]

CN1CCN(CCCN2c3ccccc3Sc3ccc(Cl)cc32)CC1
inactive: Potency [14] | Potency [15] | Potency [5] | Potency [6] | Potency [7] | Potency [8] | Potency [16] | Potency [10] | Potency [18] | Potency [11]
active: Potency [1] 16.6 µM | Potency [2] 11.8 µM | Potency [19] 20 µM

Cn1c(=O)c2[nH]cnc2n(C)c1=O
inactive: Potency [15] | Potency [4] | Potency [5] | Potency [6] | Potency [7] | Potency [8] | Potency [16] | Potency [9] | Potency [17] | Potency [10] | Potency [18] | Potency [11] | activity, negative = cell killing [12, 20] -8.57% | activity, negative = cell killing [12, 23] -12.3% | activity, negative = cell killing [12, 21] -8.84% | activity, negative = cell killing [12, 22] -5.36% | Potency [19]

CC#C[C@]1(O)CC[C@H]2[C@@H]3CCC4=CC(=O)CCC4=C3[C@@H](c3ccc(N(C)C)cc3)C[C@@]21C
inactive and 105 nM (active): Potency [1]
inactive: Potency [15] | Potency [5] | Potency [6] | Potency [8] | Potency [16] | Potency [9] | Potency [17] | Potency [10] | Potency [18] | Potency [11]
active: Potency [2] 21.1 µM and 93.5 nM | Potency [14] 2.96 µM

O=C1N(c2ccccc2)c2ccccc2C1(Cc1ccncc1)Cc1ccncc1
inactive: Potency [1] | Potency [2] | Potency [14] | Potency [3] | Potency [15] | Potency [7] | Potency [8] | Potency [16] | Potency [9] | Potency [17] | Potency [10] | Potency [18] | Potency [11] | activity, negative = cell killing [12, 20] -5.15% | activity, negative = cell killing [12, 23] -2.7% | activity, negative = cell killing [12, 22] -22.5% | Potency [19]
active: Potency [6] 1 µM

CN(C)CCC=C1c2ccccc2C=Cc2ccccc21
active: Potency ([12]; tumour line A) 14.1 µM
inactive: Potency [1] | Potency [14] | Potency [3] | Potency [15] | Potency [5] | Potency [7] | Potency [8] | Potency [16] | Potency [17] | Potency [18] | activity, negative = cell killing [12, 22] 15.9% | Potency [19]

O=C(C1CCCCC1)N1CC(=O)N2CCc3ccccc3C2C1 (configuration not stated)
inactive: Potency [15] | Potency [5] | Potency [6] | Potency [7] | Potency [8] | Potency [16] | Potency [9] | Potency [17] | Potency [10] | Potency [18] | Potency [11] | activity, negative = cell killing [12, 20] -15.1% | activity, negative = cell killing [12, 23] -7.27% | activity, negative = cell killing [12, 22] -6.57% | Potency [19]
